Among the data in the supplement of paper PMC6555819 are PBM binding z-score values, retold here.

For the assay, the system named is PPARa:RXRa (NR concentration 270 nM, RXRa partner concentration 90 nM). In words: PBM binding z-score (relative to random genomic background probes); higher = stronger binding; sequences stand for … in GC…GCGATTGACAGCGTAGAATGAAGG
The gist of the method:
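Regression normalization was applied to scanned fluorescence from custom Agilent 4×180K protein-binding microarrays. Before scanning, arrays were incubated 1 h with ligand-free nuclear receptor dimers, and binding was detected with antibodies against each partner (one per run). Binding z-scores use the random background probes as reference.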
With CCTAGCAGGCCAGGGTCACACAAGCATTTCGCTT, the PBM binding z-score came out at 4. For ATATGTAGGTTATGGGGTCATTCAGTTTGCGCAT the value was 5.91; for ACTATTACTTGAGACGAGGGCAACCGATAGGTTG, 0.44.

Consider CCTACTGGGCCATCAAGTCATTGATATCAACGTT, for which the PBM binding z-score came to 1.02. TCATAAAGGTAAAGGTGAAAGTCGAACGATATGA: the PBM binding z-score amounted to 3.51. On to TCTGCTAGTTCAGTTGGTCAGCTAACGAGCTGCC, for which the PBM binding z-score came to 0.1.

Consider TCATATATGTAAACAGGTGAAAGTCCGTAAGTTA, for which the PBM binding z-score came to 1.84. ATTTCTAGGTAACCAAGTTCAGTGAATGCCGAAC: the PBM binding z-score was determined as 2.16. The result for ACTAGTTGGTCAGCTGACGTCACACACAATTCGG reads 0.229; that for ACAGAAAGGTGAGTGAAGGTAACTCAGCTGGACG, 1.81. The result for TCTAGTTGGTCACGGAGCTCACACACGACGGGTA reads 0.663; that for ATCTCTAGGTAACCATGTTCAGTGAATGCCGAAC, 0.518. For AGTCAAAGTTCATCTAGGAAACGTAAGATATGCT the value was 4.85; for TCTATTAGTTGAAGGGCAACCGCCGAGTCCGTTT, 0.935. Sequence TCAGATAGGTAAACAGGTGAAAGTCCGTAAGTTA returned a PBM binding z-score of 2.07. The result for CCGACTGGGGCATAAGGGTACCATAAGCCAGCCC reads 0.305; that for ATATCTAGGTTAAGGGTCATTCAGGTTGGTTCGC, 6.83; that for TGTTGTAGATCAATAGAGGTTAAGAAAGTGCGCT, 1.63. The result for CCTAGTGGGTCAAGGTCACACACGCTATAGGTAC reads 5.54; that for ACTATGAGTTGACTTAGGGCAACCGATACGACGC, 0.327. The result for GCTGCTAGGTCAATTGATGGTCAGCTAAAGCTCG reads 2.93; that for CCTACTGGGCCATTCAGAGGTCATTGGTCATATG, 3.65.
